Measurements published in publication PMC7862700, “An all-to-all approach to the identification of sequence-specific readers for epigenetic DNA modifications on cytosine”.

How the values were obtained:
Experiment in all cases: DAPPL (digital affinity profiling via proximity ligation, sequencing); 10 mM Tris-HCl pH 7.5, 50 mM NaCl, 1 mM DTT, 4% glycerol, room temperature, 30 min; GST-TFs on glutathione beads, 16-mer random dsDNA library, 0.1% formaldehyde crosslink after washing; high values mean tight binding
FEV = molecular target: T1, FEV (Homo sapiens, UniProt Q99581 1-238); settings: protein: recombinant; tags: N-terminal GST; dsDNA, one strand shown
T1 sequence: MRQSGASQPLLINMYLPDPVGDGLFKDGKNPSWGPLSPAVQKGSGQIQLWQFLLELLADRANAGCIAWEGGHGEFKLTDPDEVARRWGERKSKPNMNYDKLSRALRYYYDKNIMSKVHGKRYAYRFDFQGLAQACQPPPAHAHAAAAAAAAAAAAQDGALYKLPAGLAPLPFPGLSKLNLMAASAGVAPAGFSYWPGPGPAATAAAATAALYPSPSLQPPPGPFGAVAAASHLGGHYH
Method in brief: (§1)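 Binding signal is defined as a hexamer's read frequency for one factor over its frequency for the tag-only sample. To obtain reads, GST-fused human transcription factors were expressed in yeast, captured on glutathione beads, barcoded with DNA and pooled with that sample. Pools met 200 nmole of a 16-mer random double-stranded DNA library in Tris/NaCl/DTT/glycerol buffer for 30 min at room temperature before washing, 0.1% formaldehyde crosslinking, proximity ligation (BsaI/T4 ligase, 1 h, 37 °C), PCR and Illumina NextSeq500 sequencing.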

ETV5 = ETV5 (Homo sapiens, UniProt P41161 1-510); settings: protein: recombinant; tags: N-terminal GST; dsDNA, one strand shown
Method in brief: as §1

HSF1 = HSF1 (Homo sapiens, UniProt Q00613 1-529); settings: protein: recombinant; tags: N-terminal GST; chain copies: 3; dsDNA, one strand shown
Method in brief: as §1

SPIC = molecular target: T2, SPIC (Homo sapiens, UniProt Q8N5J4 1-248); settings: protein: recombinant; tags: N-terminal GST; dsDNA, one strand shown
T2 sequence: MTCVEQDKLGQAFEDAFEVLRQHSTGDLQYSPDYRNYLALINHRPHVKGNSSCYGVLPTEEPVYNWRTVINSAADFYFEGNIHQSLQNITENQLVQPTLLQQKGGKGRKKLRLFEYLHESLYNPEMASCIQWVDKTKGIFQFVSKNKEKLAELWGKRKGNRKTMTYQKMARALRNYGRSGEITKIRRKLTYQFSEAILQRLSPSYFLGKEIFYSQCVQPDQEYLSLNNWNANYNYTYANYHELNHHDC
Method in brief: as §1

ELF4 = ELF4 (Homo sapiens, UniProt Q99607 1-663); settings: protein: recombinant; tags: N-terminal GST; dsDNA, one strand shown
Method in brief: as §1

ELK4 = molecular target: T3, ELK4 (Homo sapiens, UniProt P28324-2 1-405); settings: protein: recombinant; tags: N-terminal GST; dsDNA, one strand shown
T3 sequence: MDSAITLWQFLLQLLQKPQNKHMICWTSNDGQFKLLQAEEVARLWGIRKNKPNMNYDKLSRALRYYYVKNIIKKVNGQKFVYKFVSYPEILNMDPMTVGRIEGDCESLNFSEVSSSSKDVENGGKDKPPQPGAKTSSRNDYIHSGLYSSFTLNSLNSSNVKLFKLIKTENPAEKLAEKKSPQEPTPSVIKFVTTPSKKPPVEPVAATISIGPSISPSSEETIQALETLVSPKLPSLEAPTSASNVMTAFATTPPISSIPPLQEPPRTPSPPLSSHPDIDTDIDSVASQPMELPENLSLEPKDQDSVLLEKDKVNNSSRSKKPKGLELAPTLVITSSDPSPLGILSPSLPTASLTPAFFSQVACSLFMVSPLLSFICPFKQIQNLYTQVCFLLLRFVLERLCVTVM
Method in brief: as §1

ETV2 = molecular target: T4, ETV2 (Homo sapiens, UniProt O00321 1-342); settings: protein: recombinant; tags: N-terminal GST; dsDNA, one strand shown
T4 sequence: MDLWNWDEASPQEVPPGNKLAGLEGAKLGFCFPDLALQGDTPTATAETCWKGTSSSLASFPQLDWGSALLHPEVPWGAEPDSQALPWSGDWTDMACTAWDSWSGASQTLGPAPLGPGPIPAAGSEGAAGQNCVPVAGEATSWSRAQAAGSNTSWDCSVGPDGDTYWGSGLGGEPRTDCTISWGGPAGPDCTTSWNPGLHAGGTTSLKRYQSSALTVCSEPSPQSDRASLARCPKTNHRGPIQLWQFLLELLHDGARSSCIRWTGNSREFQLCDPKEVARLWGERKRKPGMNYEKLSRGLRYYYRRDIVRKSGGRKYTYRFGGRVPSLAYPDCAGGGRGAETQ
Method in brief: as §1

ELF3 = molecular target: T5, ELF3 (Homo sapiens, UniProt P78545 1-371); settings: protein: recombinant; tags: N-terminal GST; dsDNA, one strand shown
T5 sequence: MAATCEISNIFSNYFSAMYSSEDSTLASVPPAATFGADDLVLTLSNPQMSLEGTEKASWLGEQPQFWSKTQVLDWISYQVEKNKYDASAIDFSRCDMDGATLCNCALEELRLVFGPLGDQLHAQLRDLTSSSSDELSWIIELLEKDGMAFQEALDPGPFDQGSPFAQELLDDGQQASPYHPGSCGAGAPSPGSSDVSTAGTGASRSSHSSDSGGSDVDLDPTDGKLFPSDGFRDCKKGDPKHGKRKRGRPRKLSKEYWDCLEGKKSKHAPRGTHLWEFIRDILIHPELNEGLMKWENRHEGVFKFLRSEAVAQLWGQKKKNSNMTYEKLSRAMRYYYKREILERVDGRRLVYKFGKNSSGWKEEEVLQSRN
Method in brief: as §1

CRX = CRX (Homo sapiens, UniProt O43186 1-299); settings: protein: recombinant; tags: N-terminal GST; dsDNA, one strand shown
Method in brief: as §1

ETV1 = ETV1 (Homo sapiens, UniProt P50549 1-477); settings: protein: recombinant; tags: N-terminal GST; dsDNA, one strand shown
Method in brief: as §1

ERF = molecular target: T6, ERF (Homo sapiens, UniProt P50548 1-548); settings: protein: recombinant; tags: N-terminal GST; dsDNA, one strand shown
T6 sequence: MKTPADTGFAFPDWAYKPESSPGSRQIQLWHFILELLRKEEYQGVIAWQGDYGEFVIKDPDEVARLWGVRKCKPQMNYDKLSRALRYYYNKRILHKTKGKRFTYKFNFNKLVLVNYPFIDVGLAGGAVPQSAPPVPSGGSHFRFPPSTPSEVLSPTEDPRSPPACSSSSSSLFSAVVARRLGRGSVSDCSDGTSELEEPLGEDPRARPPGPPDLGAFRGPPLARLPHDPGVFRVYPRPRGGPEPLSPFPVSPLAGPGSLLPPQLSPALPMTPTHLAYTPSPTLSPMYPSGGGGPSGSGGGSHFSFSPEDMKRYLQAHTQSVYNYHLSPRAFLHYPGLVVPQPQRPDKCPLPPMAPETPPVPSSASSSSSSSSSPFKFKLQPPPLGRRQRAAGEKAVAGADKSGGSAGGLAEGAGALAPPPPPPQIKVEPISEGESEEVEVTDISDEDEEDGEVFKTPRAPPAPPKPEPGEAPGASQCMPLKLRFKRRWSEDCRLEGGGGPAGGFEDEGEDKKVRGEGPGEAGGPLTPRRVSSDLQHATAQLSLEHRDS
Method in brief: as §1

ETV3L = molecular target: T7, ETV3L (Homo sapiens, UniProt Q6ZN32 1-361); settings: protein: recombinant; tags: N-terminal GST; dsDNA, one strand shown
T7 sequence: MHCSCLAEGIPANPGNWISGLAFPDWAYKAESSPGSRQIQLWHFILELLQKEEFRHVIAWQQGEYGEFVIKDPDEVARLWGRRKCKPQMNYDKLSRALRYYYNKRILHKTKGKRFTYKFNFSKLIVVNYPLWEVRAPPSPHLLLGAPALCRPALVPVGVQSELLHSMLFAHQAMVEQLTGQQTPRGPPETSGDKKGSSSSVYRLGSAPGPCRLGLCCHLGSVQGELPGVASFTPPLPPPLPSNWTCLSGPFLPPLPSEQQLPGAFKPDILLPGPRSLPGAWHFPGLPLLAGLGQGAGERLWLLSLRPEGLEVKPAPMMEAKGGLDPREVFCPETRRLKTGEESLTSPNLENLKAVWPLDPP
Method in brief: as §1

ETS2 = molecular target: T8, ETS2 (Homo sapiens, UniProt P15036 1-469); settings: protein: recombinant; tags: N-terminal GST; dsDNA, one strand shown
T8 sequence: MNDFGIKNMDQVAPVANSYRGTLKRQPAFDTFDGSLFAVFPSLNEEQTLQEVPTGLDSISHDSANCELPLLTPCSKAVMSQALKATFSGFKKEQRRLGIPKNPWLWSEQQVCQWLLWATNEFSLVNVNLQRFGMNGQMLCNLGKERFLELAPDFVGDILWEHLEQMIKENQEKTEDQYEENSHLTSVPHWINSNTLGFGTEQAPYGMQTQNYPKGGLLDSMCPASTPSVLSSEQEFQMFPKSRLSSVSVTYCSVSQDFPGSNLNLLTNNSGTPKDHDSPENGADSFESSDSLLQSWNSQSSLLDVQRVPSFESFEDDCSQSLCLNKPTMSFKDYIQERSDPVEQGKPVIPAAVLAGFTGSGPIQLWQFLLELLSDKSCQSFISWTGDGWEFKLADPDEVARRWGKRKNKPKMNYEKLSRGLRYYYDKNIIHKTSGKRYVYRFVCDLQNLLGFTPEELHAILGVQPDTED
Method in brief: as §1

SPDEF = molecular target: T9, SPDEF (Homo sapiens, UniProt O95238 1-335); settings: protein: recombinant; tags: N-terminal GST; dsDNA, one strand shown
T9 sequence: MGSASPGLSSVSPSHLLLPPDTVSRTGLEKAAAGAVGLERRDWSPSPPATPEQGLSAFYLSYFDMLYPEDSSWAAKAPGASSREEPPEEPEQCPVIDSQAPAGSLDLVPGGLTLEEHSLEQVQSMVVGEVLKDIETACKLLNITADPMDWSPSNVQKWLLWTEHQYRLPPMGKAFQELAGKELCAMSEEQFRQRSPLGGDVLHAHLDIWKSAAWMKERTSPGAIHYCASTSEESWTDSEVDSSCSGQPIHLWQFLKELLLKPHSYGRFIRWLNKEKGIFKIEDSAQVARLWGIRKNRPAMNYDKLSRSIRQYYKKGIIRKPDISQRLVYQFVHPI
Method in brief: as §1

ETV7 = molecular target: T10, ETV7 (Homo sapiens, UniProt Q9Y603 1-341); settings: protein: recombinant; tags: N-terminal GST; dsDNA, one strand shown
T10 sequence: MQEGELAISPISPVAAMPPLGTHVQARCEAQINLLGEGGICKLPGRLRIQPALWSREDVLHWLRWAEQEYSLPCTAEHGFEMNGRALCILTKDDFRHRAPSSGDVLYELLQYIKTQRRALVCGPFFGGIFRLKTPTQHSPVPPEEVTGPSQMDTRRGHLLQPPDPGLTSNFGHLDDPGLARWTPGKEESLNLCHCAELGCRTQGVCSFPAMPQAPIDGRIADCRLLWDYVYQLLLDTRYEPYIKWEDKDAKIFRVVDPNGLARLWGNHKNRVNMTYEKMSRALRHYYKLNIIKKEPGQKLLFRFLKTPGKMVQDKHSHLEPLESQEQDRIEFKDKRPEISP
Method in brief: as §1

ELF5 = molecular target: T11, ELF5 (Homo sapiens, UniProt Q9UKW6-2 1-255); settings: protein: recombinant; tags: N-terminal GST; dsDNA, one strand shown
T11 sequence: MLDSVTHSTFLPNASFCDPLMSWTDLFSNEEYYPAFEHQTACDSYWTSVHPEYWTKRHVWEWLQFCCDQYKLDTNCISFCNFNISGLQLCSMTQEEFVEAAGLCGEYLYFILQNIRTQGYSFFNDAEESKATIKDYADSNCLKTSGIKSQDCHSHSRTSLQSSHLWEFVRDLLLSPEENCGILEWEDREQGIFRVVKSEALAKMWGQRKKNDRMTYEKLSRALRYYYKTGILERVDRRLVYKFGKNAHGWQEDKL
Method in brief: as §1

ETV3 = molecular target: T12, ETV3 (Homo sapiens, UniProt P41162-2 1-143); settings: protein: recombinant; tags: N-terminal GST; dsDNA, one strand shown
T12 sequence: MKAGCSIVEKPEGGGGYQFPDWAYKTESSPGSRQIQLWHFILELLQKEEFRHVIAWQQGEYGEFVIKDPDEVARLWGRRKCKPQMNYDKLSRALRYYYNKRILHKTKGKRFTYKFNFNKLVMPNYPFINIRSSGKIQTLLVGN
Method in brief: as §1

ETV6 = ETV6 (Homo sapiens, UniProt P41212 1-452); settings: protein: recombinant; tags: N-terminal GST; dsDNA, one strand shown
Method in brief: as §1

Chain of ETV6 (P41212 whole entry): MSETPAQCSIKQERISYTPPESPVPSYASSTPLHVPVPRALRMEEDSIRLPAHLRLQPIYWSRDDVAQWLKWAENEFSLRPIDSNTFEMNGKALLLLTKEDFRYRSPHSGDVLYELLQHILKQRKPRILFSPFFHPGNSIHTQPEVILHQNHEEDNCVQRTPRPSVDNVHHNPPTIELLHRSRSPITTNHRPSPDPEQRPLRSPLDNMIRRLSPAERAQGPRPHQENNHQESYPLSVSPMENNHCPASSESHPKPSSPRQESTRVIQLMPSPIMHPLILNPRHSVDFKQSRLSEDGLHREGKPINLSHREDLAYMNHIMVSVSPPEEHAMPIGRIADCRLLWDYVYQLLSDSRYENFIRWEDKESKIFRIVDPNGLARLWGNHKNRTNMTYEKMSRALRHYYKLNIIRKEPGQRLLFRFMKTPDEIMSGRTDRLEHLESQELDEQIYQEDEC
Chain of ELF4 (Q99607 whole entry): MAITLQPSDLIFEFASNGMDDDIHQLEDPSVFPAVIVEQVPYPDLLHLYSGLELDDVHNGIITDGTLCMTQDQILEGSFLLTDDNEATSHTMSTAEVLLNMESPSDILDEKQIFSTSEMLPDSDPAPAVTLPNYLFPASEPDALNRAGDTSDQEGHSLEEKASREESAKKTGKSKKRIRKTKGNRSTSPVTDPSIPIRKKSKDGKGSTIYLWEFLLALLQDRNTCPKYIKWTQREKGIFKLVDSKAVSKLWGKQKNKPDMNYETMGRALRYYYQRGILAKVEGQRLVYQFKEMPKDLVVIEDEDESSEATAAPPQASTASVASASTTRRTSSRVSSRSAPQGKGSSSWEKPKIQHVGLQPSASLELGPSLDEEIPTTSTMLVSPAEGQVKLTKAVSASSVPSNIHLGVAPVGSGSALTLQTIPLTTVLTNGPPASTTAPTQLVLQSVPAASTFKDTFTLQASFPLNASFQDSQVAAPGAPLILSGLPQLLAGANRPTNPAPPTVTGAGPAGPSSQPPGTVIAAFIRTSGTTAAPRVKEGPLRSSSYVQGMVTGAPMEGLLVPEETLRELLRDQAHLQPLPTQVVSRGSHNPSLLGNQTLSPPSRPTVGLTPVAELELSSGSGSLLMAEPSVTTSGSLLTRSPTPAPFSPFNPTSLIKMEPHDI
Chain of ETV5 (P41161 whole entry): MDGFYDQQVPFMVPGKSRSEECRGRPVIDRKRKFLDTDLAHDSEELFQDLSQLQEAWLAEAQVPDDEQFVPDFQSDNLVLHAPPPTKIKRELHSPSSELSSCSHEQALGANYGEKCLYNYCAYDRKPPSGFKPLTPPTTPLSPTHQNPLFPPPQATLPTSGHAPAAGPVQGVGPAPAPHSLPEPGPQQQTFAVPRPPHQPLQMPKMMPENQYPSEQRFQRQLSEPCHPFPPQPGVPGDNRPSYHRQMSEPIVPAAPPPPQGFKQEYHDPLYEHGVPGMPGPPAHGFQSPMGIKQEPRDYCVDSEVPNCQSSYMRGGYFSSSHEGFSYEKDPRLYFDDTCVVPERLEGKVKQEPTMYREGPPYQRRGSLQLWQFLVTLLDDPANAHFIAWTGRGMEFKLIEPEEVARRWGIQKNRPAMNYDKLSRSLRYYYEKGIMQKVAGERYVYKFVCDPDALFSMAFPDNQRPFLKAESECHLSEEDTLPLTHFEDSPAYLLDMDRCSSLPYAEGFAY
Chain of CRX (O43186 whole entry): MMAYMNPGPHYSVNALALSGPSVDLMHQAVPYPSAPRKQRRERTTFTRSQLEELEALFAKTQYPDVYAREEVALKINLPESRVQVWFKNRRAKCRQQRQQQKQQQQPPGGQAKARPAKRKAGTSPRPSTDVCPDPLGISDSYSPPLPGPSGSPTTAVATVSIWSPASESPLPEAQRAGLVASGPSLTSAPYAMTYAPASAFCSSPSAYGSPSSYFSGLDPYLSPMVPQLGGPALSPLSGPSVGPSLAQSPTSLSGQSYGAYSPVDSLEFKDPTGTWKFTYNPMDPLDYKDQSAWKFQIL
Chain of ETV1 (P50549 whole entry): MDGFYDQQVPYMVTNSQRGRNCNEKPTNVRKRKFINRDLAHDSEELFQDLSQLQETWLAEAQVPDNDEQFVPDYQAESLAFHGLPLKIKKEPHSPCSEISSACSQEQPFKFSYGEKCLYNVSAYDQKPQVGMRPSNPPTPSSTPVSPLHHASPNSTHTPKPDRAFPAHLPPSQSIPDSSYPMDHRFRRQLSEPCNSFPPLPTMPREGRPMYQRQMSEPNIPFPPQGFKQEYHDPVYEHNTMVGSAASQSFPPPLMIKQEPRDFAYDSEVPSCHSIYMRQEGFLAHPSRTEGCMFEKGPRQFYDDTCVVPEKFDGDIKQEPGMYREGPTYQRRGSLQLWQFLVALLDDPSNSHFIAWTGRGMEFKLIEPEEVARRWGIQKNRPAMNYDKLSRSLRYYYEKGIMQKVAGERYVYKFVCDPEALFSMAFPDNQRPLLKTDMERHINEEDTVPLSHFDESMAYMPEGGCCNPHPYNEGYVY
Chain of HSF1 (Q00613 whole entry): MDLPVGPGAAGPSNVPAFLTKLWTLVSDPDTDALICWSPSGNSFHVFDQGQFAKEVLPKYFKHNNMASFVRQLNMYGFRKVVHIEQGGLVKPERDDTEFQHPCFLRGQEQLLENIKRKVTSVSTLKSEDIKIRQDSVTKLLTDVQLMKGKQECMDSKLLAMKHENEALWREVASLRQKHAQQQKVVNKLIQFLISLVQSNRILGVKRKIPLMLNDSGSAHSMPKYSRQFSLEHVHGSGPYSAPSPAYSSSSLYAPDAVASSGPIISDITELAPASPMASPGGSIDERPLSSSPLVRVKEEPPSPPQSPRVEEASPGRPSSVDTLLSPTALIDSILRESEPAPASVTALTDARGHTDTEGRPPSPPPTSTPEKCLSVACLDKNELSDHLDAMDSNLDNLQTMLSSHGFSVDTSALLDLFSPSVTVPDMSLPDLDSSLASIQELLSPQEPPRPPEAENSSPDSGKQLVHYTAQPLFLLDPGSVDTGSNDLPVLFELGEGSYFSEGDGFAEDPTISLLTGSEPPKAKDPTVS

Question: Which binding signal (FEV) does the source give for CCGGCT here?
Answer: 1.8 fold enrichment (6-mer frequency, TF over GST control)

Question: What about the binding signal (ETV5) of the same sequence?
Answer: 1.89 fold enrichment (6-mer frequency, TF over GST control)

Question: What about the binding signal (HSF1) of the same sequence?
Answer: 1.3 fold enrichment (6-mer frequency, TF over GST control)

Question: What about the binding signal (SPIC) of the same sequence?
Answer: 1.46 fold enrichment (6-mer frequency, TF over GST control)

Question: What about the binding signal (ELF4) of the same sequence?
Answer: 1.68 fold enrichment (6-mer frequency, TF over GST control)

Question: And the binding signal (ELK4)?
Answer: 1.53 fold enrichment (6-mer frequency, TF over GST control)

Question: And the binding signal (ETV2)?
Answer: 1.84 fold enrichment (6-mer frequency, TF over GST control)

Question: And the binding signal (ELF3)?
Answer: 1.8 fold enrichment (6-mer frequency, TF over GST control)

Question: And the binding signal (CRX)?
Answer: 1.6 fold enrichment (6-mer frequency, TF over GST control)

Question: And the binding signal (ETV1)?
Answer: 1.81 fold enrichment (6-mer frequency, TF over GST control)

Question: And the binding signal (ERF)?
Answer: 1.59 fold enrichment (6-mer frequency, TF over GST control)

Question: What about the binding signal (ETV3L) of the same sequence?
Answer: 1.69 fold enrichment (6-mer frequency, TF over GST control)

Question: What about the binding signal (ETS2) of the same sequence?
Answer: 1.71 fold enrichment (6-mer frequency, TF over GST control)

Question: And the binding signal (SPDEF)?
Answer: 2.32 fold enrichment (6-mer frequency, TF over GST control)

Question: What about the binding signal (ETV7) of the same sequence?
Answer: 1.74 fold enrichment (6-mer frequency, TF over GST control)

Question: And the binding signal (ELF5)?
Answer: 1.92 fold enrichment (6-mer frequency, TF over GST control)

Question: And the binding signal (ETV3)?
Answer: 1.7 fold enrichment (6-mer frequency, TF over GST control)

Question: What about the binding signal (ETV6) of the same sequence?
Answer: 1.77 fold enrichment (6-mer frequency, TF over GST control)
